Sampled rows, rich in hits. Any-hit rate of the full collection: about 13%.
USP30 block: blocks human USP30 ubiquitin-rhodamine cleavage. Q70CQ3. purified USP30, Ub-rhodamine cleavage fluorescence. inhibition, % at 25 µM. 5.3% of 47,000 active. AID 1645860
USP8 block: blocks human USP8 ubiquitin-rhodamine cleavage. inhibition, % at 20 µM. purified USP8, Ub-rhodamine cleavage fluorescence, 30 min. AID 1645853. 4.2% of 47,000 active. P40818
Target sequence (P40818 whole entry, looked up): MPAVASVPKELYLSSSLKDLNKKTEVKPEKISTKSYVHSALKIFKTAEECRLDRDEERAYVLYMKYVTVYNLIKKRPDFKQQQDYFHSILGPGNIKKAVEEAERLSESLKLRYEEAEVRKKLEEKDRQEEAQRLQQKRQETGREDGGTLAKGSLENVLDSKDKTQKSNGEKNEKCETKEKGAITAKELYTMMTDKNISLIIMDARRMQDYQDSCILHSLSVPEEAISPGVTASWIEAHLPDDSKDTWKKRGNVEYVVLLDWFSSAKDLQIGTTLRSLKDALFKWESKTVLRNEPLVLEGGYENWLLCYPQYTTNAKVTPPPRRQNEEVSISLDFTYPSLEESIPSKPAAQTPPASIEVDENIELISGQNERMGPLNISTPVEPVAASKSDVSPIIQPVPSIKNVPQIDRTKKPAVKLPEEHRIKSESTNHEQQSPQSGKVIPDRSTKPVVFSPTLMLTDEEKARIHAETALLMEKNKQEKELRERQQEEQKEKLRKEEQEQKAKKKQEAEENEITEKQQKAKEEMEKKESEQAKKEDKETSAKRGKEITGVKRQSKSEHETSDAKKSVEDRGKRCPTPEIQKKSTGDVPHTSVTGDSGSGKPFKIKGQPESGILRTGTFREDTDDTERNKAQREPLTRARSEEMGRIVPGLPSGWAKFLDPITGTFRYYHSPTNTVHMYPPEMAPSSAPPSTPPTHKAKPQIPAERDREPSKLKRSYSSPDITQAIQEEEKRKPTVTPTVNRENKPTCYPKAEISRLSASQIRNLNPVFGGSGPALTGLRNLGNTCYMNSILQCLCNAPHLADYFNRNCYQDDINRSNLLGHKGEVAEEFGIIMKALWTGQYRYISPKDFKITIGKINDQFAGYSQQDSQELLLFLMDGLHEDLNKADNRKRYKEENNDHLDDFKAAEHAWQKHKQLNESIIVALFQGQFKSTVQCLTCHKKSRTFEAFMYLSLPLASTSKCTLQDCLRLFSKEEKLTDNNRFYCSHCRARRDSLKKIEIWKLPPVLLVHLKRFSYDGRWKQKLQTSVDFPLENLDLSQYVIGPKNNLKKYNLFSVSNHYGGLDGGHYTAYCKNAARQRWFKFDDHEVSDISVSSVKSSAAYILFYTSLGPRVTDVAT
USP28 block: blocks human USP28 ubiquitin-rhodamine cleavage; purified USP28, Ub-rhodamine cleavage fluorescence, 30 min; 3% of 47,000 active; inhibition, % at 25 µM; Q96RU2
USP17 inh: human USP17-like deubiquitinase inhibition; 6.5% of 47,000 active; inhibition, % at 50 µM; A8MUK1; AID 1645855; purified USP17, Ub-rhodamine cleavage fluorescence, 3 h
* marks the source's active call; other numbers are inactive results; i = inactive; . = not tested or not shown. Rule as the data show it: active = inhibition above about 30%; inactive = the rest.

SMILES | USP30 block | USP8 block | USP28 block | USP17 inh
CCc1cc2c(s1)NC(=O)CN=C2c1ccccc1OC | -12 | -2 | -8 | -15
COc1cc(/C=C/C(=O)NCCCCNC(=O)/C=C/c2ccc(O)c(OC)c2)ccc1O | -72 | -90 | -11 | 3
CC1(C)CC(n2[nH]c(=O)c3c2NC(=O)CSC3c2ccccc2)CCO1 (configuration not stated) | 33* | 15 | 11 | 11
Cc1cccc(CN2CC[C@H]3[C@H]2CCN3S(=O)(=O)C2CC2)n1 | -8 | -257 | -5 | -36
O=C(CN1CC=C(c2ccccc2)CC1)Nc1ccc2c(c1)OCO2 | 15 | 8 | 8 | 10
CN1CCCN(C(=O)COc2ccc(-c3nc(-c4ccccc4)no3)cc2)CC1 | 5 | -2 | 6 | -8
CCCC1Cc2cc3c(c(O)c2C(=O)O1)-c1c(c(OC)c2oc4c(O[C@H]5C[C@H](O)[C@H](O[C@H]6C[C@H](O)[C@H](O[C@H]7C[C@H](OC)[C@H](O)C(C)O7)C(C)O6)C(C)O5)ccc(O)c4c(=O)c2c1O)[C@H](O)[C@@H]3O (some centres not stated) | -60 | -41 | 1 | 37*
O=C(Nc1cccnc1)c1nc2c(s1)CCNCC2 | -7 | -21 | -1 | -6
Cc1ccccc1SCc1nc2ccccc2c(=O)n1-c1cccc(C(F)(F)F)c1 | 10 | 19 | 6 | 11
CCCCCCC(O)CCCCCC/C=C/[C@H](O)[C@@H](OC(C)=O)[C@H](O)[C@H](N)C(=O)O (some centres not stated) | -24 | -24 | -3 | 35*
CO[C@H]1CC[C@H](O)c2c1oc1c3c4c(c(O)c1c2=O)-c1c(cc2cc(C)n(N)c(=O)c2c1O)C[C@@H]4OCO3 | -29 | 2 | 8 | 28
CCC1N2CC3(C)CN1CC(C)(C2)C3=O (configuration not stated) | 0 | -4 | 0 | -1
CC(C)c1cc2c(c(O)c1O)[C@@]1(C(=O)O)CCCC(C)(C)[C@@H]1CC2 | 57* | 7 | 39* | 79*
O=C(N[C@@H]1CN2CCC1CC2)c1cccc2[nH]cnc12 | -6 | 6 | -2 | 7
O=C1CSC(c2ccc(Cl)cc2)c2c(n(C3CCCC3)[nH]c2=O)N1 (configuration not stated) | 0 | 25 | -5 | 5
CC(C)c1cc2c(c(O)c1O)C1(C(=O)O)CCCC(C)(C)C1CC2 (configuration not stated) | 81* | 1 | 53* | 88*
CN(C)[C@@H]1C(=O)C(C(N)=O)=C(O)[C@@]2(O)C(=O)C3=C(O)c4c(O)cccc4[C@@](C)(O)[C@H]3C[C@@H]12 | -99 | 0 | 28 | 51*
C/C=C/[C@H]1O[C@@](O)([C@@H](C)[C@H](O)[C@H](C)[C@H]2OC(=O)/C(OC)=C/C(C)=C[C@@H](C)[C@@H](O)[C@@H](CC)[C@@H](O)[C@H](C)C/C(C)=C/C=C/[C@@H]2OC)C[C@@H](O[C@H]2C[C@@H](O)[C@H](O)[C@@H](C)O2)[C@@H]1C | -39 | -19 | -16 | -9
COc1ccc(-c2cc([C@H]3CN4CC[C@H]3C[C@@H]4CO)n(C)n2)cc1OC | 20 | -2 | 7 | 7
O=C(COc1ccc(Cl)cc1)N1CCN(CCc2ccccn2)CC1 | 11 | 10 | 6 | 6
CN1C(=O)[C@]23CC4=CC=C[C@H](O)[C@H]4N2C(=O)[C@@]1(CO)SS3 | 50* | -8 | -16 | -18
COc1c(Cl)ccc2c(=O)c3c(oc12)C1=C2[C@@H](OCO1)[C@@H](OC)c1cc4c(c(O)c1[C@@]2(O)[C@H]3O)C(=O)N(C)[C@H](OC)[C@@H]4O | 60* | -17 | 43* | 12
CO[C@H]1[C@@H](O)[C@H](C)O[C@H](O[C@H]2[C@H](Oc3cccc4c(O)c5c(=O)oc6ccc(C)c7c(=O)oc(c34)c5c67)O[C@H](C)[C@H](O)[C@@H]2O)[C@@H]1O | -6 | -329 | 65* | 78*
CN1CC[C@@H]2[C@H](C1)CN2S(=O)(=O)c1cccc(Cl)c1 | 2 | -150 | -4 | -19
Cc1cc(C)c2nc3c(cc2c1)CNCCO3 | 5 | 1 | -3 | -4
SMILES | USP30 block | USP8 block | USP28 block | USP17 inh
Cc1noc(C)c1CN1C[C@H](Oc2ccccn2)[C@H]2OCCC[C@H]21 | -203 | -140 | -50 | -70
COc1c(Cl)ccc2c(=O)c3c(O)c4c5c(c3oc12)OCO[C@H]5[C@@H](OC)c1cc2c(c(O)c1-4)C(=O)N(C)[C@H](OC)[C@@H]2O | 64* | 6 | 49* | -12
NC[C@H]1O[C@H](O[C@H]2[C@H](O)[C@@H](O)[C@H](N)C[C@@H]2N)[C@H](N)[C@@H](O)[C@@H]1O | -43 | -15 | -16 | -15
CCC(CC(C)C(=O)O)C(=O)CC/C1=C/C(C)C/C(C)=C/C(C)C(O)C(C)CCC(CCCC/C=C/C(C)CCC(C)OC(=O)CC(CC(=O)O)C(=O)O)OC(=O)CC(C(=O)O)CC(=O)OC1 (configuration not stated) | 32* | 6 | 0 | 0
Cc1ccc2nc(COC(=O)C(O)(c3ccccc3)c3ccccc3)cc(=O)n2c1 | -56 | 40* | 11 | -2
COc1ccc(C2SCC(=O)Nc3c2c(=O)[nH]n3C2CCCCC2)cc1 (configuration not stated) | 11 | 8 | 4 | 68*
CC(C)=CCCC1(C)C=Cc2c(O)c3c(c(CC=C(C)C)c2O1)O[C@]12C(=C[C@@H]4CC1C(C)(C)O[C@@]2(C/C=C(/C)C(=O)O)C4=O)C3=O (some centres not stated) | 37* | 70* | 90* | 82*
CCCCCC(O)c1c(O)cc2c(c1O)C(=O)c1c(O)cc(O)cc1C2=O (configuration not stated) | i | -16 | -48 | 58*
CO[C@H](c1ccccc1)[C@@H]1NC(=O)[C@H](C)NC(=O)[C@H](C[C@@H](C)CO)N(C)C(=O)[C@H]([C@H](O)c2cn(C(C)(C)[C@@H]3CO3)c3ccccc23)NC(=O)[C@H]([C@H](C)C=C(C)C)NC(=O)[C@H](CC(C)C)N(C)C(=O)[C@H](C(C)C)NC1=O | 19 | 17 | -2 | 33*
Cc1cccc(COc2ccc(C3SCC(=O)Nc4n[nH]c(C)c43)cc2)c1 (configuration not stated) | 21 | 86* | 13 | 56*
CN(C)[C@@H]1C(=O)C(C(N)=O)=C(O)[C@@]2(O)C(=O)C3=C(O)c4c(O)cccc4[C@@](C)(O)C3[C@H](O)[C@@H]12 (some centres not stated) | 50* | 50* | 87* | 84*
Cc1ccc(C)c(NC(=O)CCc2nc(C3=CCN(C)CC3)no2)c1 | -113 | -10 | -25 | -21
CN(C[C@H]1CN2CC[C@H]1C[C@@H]2CNC(=O)Nc1cccc(F)c1)c1ccccc1 | 40* | -28 | -4 | -27
CC(=O)O[C@H]1C[C@]2(O)[C@@H]3CC[C@@H]4C[C@@H](O)CC[C@]4(C)C3CC[C@]2(C)[C@H]1C1=CC(=O)OC1 (some centres not stated) | 6 | 4 | -8 | -9
O=C(O)CC(CNC(=O)Cc1c[nH]c2ccccc12)c1ccc(Cl)cc1 (configuration not stated) | -2 | -10 | -5 | -1
COC(=O)[C@H](C)NC(=O)c1cccn(Cc2ccc(Cl)cc2)c1=O | . | -4 | . | 14
COCCN1CCO[C@@H]2CCN(C(=O)c3ccno3)CC[C@H]21 | -43 | -87 | -15 | -23
O=c1c2ccccc2nc(CSc2cccc(Cl)c2Cl)n1-c1ccccc1 | 12 | 30* | -4 | 6

Screens deposited in PubChem by Buhrlage Lab, Dana-Farber Cancer Institute and Novartis Institutes for BioMedical Research (Cambridge, Mass).
